Hits are enriched below; roughly 2.2% of the tested compounds scored in any of these assays.
H9c2 protect: protects H9c2 cardiomyocytes from peroxide injury | AID 588492 | hit rate 0.63% among 360,000 | protection from H2O2 cell death, % at 20 µM | H2O2 injury protection, ATPLite, 2 h;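 active means compounds giving at least 50% protection of heart cells from peroxide-induced death in the single-dose screen, raw or plate-pattern-corrected value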;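 further: 0% = DMSO wells with peroxide and 100% = DMSO wells without peroxide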
ABCB6 inh MLPCN: inhibitors of human ABC transporter ABCB6; K562-ABCB6 porphyrin accumulation, flow cytometry, 1 h; stronger effect = lower value; fluorescence ratio to DMSO, % at 10 µM; hit rate 0.19% among 360,000; AID 602162;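 active means fluorescence ratio to DMSO below 75%, the collection mean minus 3 SD; inconclusive means too few cells collected in the well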;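 further: signal is porphyrin accumulated inside mitochondria; 100% equals median channel fluorescence of DMSO control wells; lower ratio means ABCB6 inhibition with less porphyrin fluorescence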
beta cell repl: inducers of beta-cell replication in MIN6 cells; MIN6 cells proliferation, ATPlite luminescence, 48 h; cells starved in 0.2% serum; 100% = growth in 10% serum; proliferation, % at 10 µM; hit rate 0.29% among 330,000; AID 2380;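 active means compounds whose signal lies at least 3.5 SD above the mean of all wells on their plate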;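 further: 0% = DMSO-treated cells in low-serum medium and 100% = 10% serum control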
Myeloid diff 2: myeloid differentiation induction; AID 624256; hit rate 1% among 360,000; ER-HoxA9 myeloid progenitors, lysozyme-GFP differentiation, flow cytometry; calls only at 10 µM;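 active means normalized GFP-positive differentiation at or above the plate's own cutoff, the solvent-only control mean plus 3 SD; inconclusive means no clear call, values can overlap the other calls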;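 further: cells exposed to compound for four days before flow analysis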
iPSC survival up: hiPSC single-cell survival enhancement | ATPlite luminescence; 100% = ROCK inhibitor wells, 0% = DMSO | survival enhancement, % at 20 µM | hit rate 0.044% among 360,000 | AID 602274; in the data active means survival enhancement above about 18%;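 further: cells exposed to compounds for 16 hours before the ATP read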
* marks the source's active call; other numbers are inactive results; i = inactive; ? = inconclusive; . = no result shown; + = active, no number.

SMILES	H9c2 protect	ABCB6 inh MLPCN	beta cell repl	Myeloid diff 2	iPSC survival up
COc1ccc(Nc2nc(C)cc(C)c2C#N)cc1	-1	86	-3	i	4
Cc1nnc(SCCn2c(N3CCC(C)CC3)nc3c2c(=O)[nH]c(=O)n3C)s1	3	91	4	+	3
COc1ccccc1NC(=O)CCC(=O)c1ccc(-c2ccccc2)cc1	-3	97	0	+	-1
COc1ccc(OC)c(C(=O)c2coc3ccc(OCC(=O)O)cc23)c1	-2	96	-1	i	6
O=S(=O)(c1cccc2cnccc12)N1CCCNCC1	2	99	6	i	58*
N/C(=N/OC(=O)c1ccc(Cl)cc1)c1ncc([N+](=O)[O-])s1	-2	106	-4	+	0
CC(C)(C)c1ccc(OCc2ccc(C(=O)NCc3cccnc3)o2)cc1	-15	96	-6	i	-2
NNc1nc2c(-c3ccc(F)cc3)nnn2c2ccccc12	-12	138	-5	+	0
Cc1cc(C(=O)O)ccc1N/C=C1\CCCC(C)C1=O (centres undefined)	-8	96	-1	i	3
C=CCOC(=O)C1=C[C@H](c2csc3ccccc23)C[C@H](OCCCCO)O1	0	97	3	i	2
COC(=O)C1=C(C)N(Cc2ccccc2)C(=NCc2cc(OC)c(OC)c(OC)c2)N[C@H]1c1ccccc1	.	.	-8	.	.
O=C(CCN1CCCCC1)Nc1cccc(Br)c1	-2	99	1	i	0
Cn1nc(C(F)(F)F)c(-c2cccc(C(F)(F)F)c2)c1NC(=O)c1ccco1	3	100	-3	i	0
CCN(CC(=O)Nc1ccccc1-c1ccccc1)Cc1nc2ccccc2c(=O)[nH]1	9	100	-2	+	2
CCC1(C)Cc2ccccc2-c2c1c(=O)n(-c1ccc(C)cc1)c1nnnn21 (centres undefined)	-11	91	-3	i	5
COC(=O)C1=C(C(=O)c2ccccc2)C(c2ccc(O)c(OC)c2)n2nnnc2N1 (centres undefined)	8	105	-1	i	-4
COc1ccc(S(=O)(=O)N2CCOCC2)cc1NC(=O)c1cccc2c(=O)c(C)c(-c3ccccc3)oc12	71*	92	-2	?	0
CCN(CC)C1=NS(=O)(=O)c2cc([N+](=O)[O-])ccc21	-5	86	-4	i	-4
COC(=O)c1ccc2nc(C)cc(Nc3ccccc3C)c2c1	-6	98	0	i	8
CCOC(=O)CSc1nc2cc(S(=O)(=O)N3CCOCC3)ccc2n1CC	2	97	2	i	0
O=C(/C=C/c1ccc2ccccc2n1)c1cc(Br)ccc1O	-4	165	-5	+	0
COc1ccc(OC)c(-c2cc(C(=O)N/N=C/c3cc(OC)c(OC)cc3OC)c3ccccc3n2)c1	21	95	-2	i	-1
Cn1nnnc1Sc1ncnc2scc(-c3ccccc3Br)c12	3	94	-6	+	0
COc1ccccc1C(=O)COC(=O)Cn1[nH]c(=O)c2ccccc2c1=O	53*	101	2	i	0
C#CCOCCOCCOCCNc1nc(N2CCN(C(=O)CCCCCCCCCCNC(=O)Cn3cc(C[C@@H](C)O)nn3)CC2)nc(N2CCN(C(=O)CCCCCCCCCCNC(=O)[C@@H](CCSC)n3cc(CCO)nn3)CC2)n1	15	87	-8	+	3
SMILES	H9c2 protect	ABCB6 inh MLPCN	beta cell repl	Myeloid diff 2	iPSC survival up
Cc1ccc(-c2nnc3ccc(SCC(=O)N4CCCc5ccccc54)nn23)cc1	105*	97	-1	i	0
CN(Cc1cnn(C)c1)C(=O)C1CCC(=O)N(C2CCCCCC2)C1 (centres undefined)	2	100	3	i	0
CN1/C(=C\C(=S)NC(=O)c2ccccc2Cl)C(C)(C)c2ccccc21	-13	588	-3	+	-1
Cc1ccc(CN2CCN(Cc3cnc(C)s3)CC2CCO)o1 (centres undefined)	1	100	-2	i	3
c1ccc(-c2oc3ncnc(NCCN4CCOCC4)c3c2-c2ccccc2)cc1	53*	93	0	i	0
N#CC1=C(N)Oc2c(O)cc3ccccc3c2C1c1ccsc1 (centres undefined)	58*	101	-4	i	0
Cc1ncc(CN2CCN(Cc3ccccc3)C(CCO)C2)s1 (centres undefined)	1	126	0	+	0
CN1C(=O)CSC1=Nc1cccc(C(=O)O)c1	5	97	-2	i	-1
CC(C)(C)c1nnc(N/N=C/c2cc(Br)ccc2O)n(N)c1=O	76*	93	.	?	-2
COc1ccc2oc(=Nc3cc(F)ccc3F)c(C(N)=O)cc2c1	12	84	-5	+	0
COc1cc(N2CCCC2)c(OC)cc1/C=C1/NC(=S)NC1=O	5	482	0	+	-1
CCCCn1c(SCC(=O)c2ccc(O)c(O)c2)nc2ccsc2c1=O	92*	95	0	i	0
CCc1nc2ccc(C(=O)Nc3cccc(NS(C)(=O)=O)c3)cn2c1N(C=O)CCC(C)C	17	i	.	+	2
Cc1cc(O)c(C)c(O)c1/C=N/NC(=O)c1cccnc1	51*	101	-3	i	0
C/C(O)=C\c1nc2ccccc2oc1=O	-19	108	-3	+	6
COc1ccc(/C=C/c2nnc(NC(=O)c3ccco3)s2)cc1	-3	95	-3	i	1
CCOC(=O)[C@@H]1[C@H]2COc3ccc(Br)cc3[C@H]2N2C(=O)N(c3cccc(Cl)c3)C(=O)[C@]12C	-5	95	-4	i	0
CCN(CC)C(=O)c1cccc(-c2csc(C(O)c3ccco3)n2)c1 (centres undefined)	6	98	.	+	1
COc1ccc(OC)c(-c2nnc3n2N=C(c2ccc(OC)c(OCC4CC4)c2)CS3)c1	29	99	-5	+	0
Cc1nn(-c2ccccc2)c(Cl)c1C(=O)NNC(=O)c1ccccc1O	57*	103	-4	i	1
O=C(N/N=C/c1cc(Cl)ccc1O)c1ccc(Br)cc1	31	106	.	?	-1
CC1CCN(C(=O)c2cc(-c3ccco3)on2)CC1	-8	105	-3	i	0
CC(C)NC(=O)N(C)C[C@H]1Oc2cc(Br)ccc2S(=O)(=O)N([C@H](C)CO)C[C@H]1C	11	103	.	i	0
O=C(/C=C/c1ccc([N+](=O)[O-])cc1)NCc1ccccn1	4	99	-2	i	0
CCOc1ccccc1Nc1nnc(SCc2nnc(-c3cc(OC)c(OC)c(OC)c3)o2)s1	68*	94	0	?	1
CCCCn1c(/C=N/Nc2nc3ccccc3[nH]2)nc2ccccc21	-17	91	0	+	-1

High-throughput results from PubChem BioAssay.
